PubChem BioAssay (EPA / NIEHS)
Calls of active or inactive are those of the source. Rule for the calls: active = hit-call score of the fitted dose curve at least 0.9, where 1 is the maximum; inactive = score below 0.9.

Experiment: CCTE_Shafer_MEA_acute_cross_correlation_area: CCTE's Neural Acute Assay for Area of Cross Correlation, Shafer Lab (AID 2284024);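 note: curves fitted for loss of cross-correlation area so actives lower synchrony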
Method: CCTE_Shafer_MEA_acute assay is conducted using Axion Biosystems 48 well microelectrode array (MEA) plates and Maestro recording system. Each well of the MEA plate contains a grid of 16 microelectrodes embedded in the culture surface. Electrically active cells, such as neurons, can be cultured over the electrodes, and electrical activity in these cells can be recorded extracellularly. The spontaneous firing of neurons is captured from each electrode on a microsecond timescale providing both temporally and spatially precise data. […] The CCTE_Shafer_MEA_acute assay uses primary cultures of rat cortical neurons. As these cultures mature over time, neural networks develop functional activity and form cohesive networks in which electrical activity can be highly coordinated. Baseline 40-minute recordings are made on days post-plating 13 or 15, followed by a secondary 40-minute recording after chemical exposure.CCTE_Shafer_MEA_acute_cross_correlation_area is a component of the CCTE_Shafer_MEA_acute assay. It measures the area under the well-wide pooled inter-electrode cross-correlation of action potential firing (not normalized to auto-correlations) within a window centered around 0 for the phase lag during a recording in a microelectrode array (MEA) using Axion Biosystems Maestro 768 channel amplifier with the AxIS adaptive spike detector. The recordings before and after chemical treatment are used to calculate a percent change in the cross correlation area in each well.Data from the assay component CCTE_Shafer_MEA_acute_cross_correlation_area was analyzed into 1 assay endpoint. This assay endpoint, CCTE_Shafer_MEA_acute_cross_correlation_area, was analyzed in the negative analysis fitting direction relative to DMSO as the negative control and baseline of activity. Using a type of functional reporter, gain or loss-of-signal activity can be used to understand electrical activity.
Spontaneous activity in the cortical cultures was recorded using an Axion Biosystems Maestro 768 channel amplifier and Axion Integrated Studios (AxIS) v1.8 (or later) software. The amplifier recorded from all channels simultaneously (gain = 1200 x; sampling rate = 12.5 kHz/channel): raw signals were filtered with a Butterworth band-pass filter (300-5000 Hz), which filters out slower local field potentials leaving only fast potentials, i.e., "spikes", arising from extracellular currents associated with action potentials (Pine 2006; Wheeler and Nam 2011). On-line spike detection of filtered signals was conducted with the AxIS adaptive spike detector, using a threshold of 8x the root mean squared (rms) noise on each channel. Any electrodes with rms noise levels greater than 5 uV were grounded (e.g., no data were recorded). Once grounded, an electrode was grounded for the duration of the experiment. All recordings were conducted at 37 C. Wells were deemed usable if on the day of the exposure >/= 10 electrodes were active (defined as >/= 5 spikes/min). On DIV 13 or 15, a minimum of three wells from one cortical culture preparation were treated with each compound (0.03-40 uM). Prior to recording baseline activity, each mwMEA plate was placed in the Maestro at 37 C and allowed to sit for 20 min while firing rates stabilized. Baseline activity (40 min) was recorded before the addition of each compound. An additional 40 min of spontaneous activity was recorded in the presence of each compound. Changes in network parameters relative to baseline were assessed following compound treatment.

outcome, inactive:
CC[C@H]1OC(=O)[C@H](C)[C@@H](O[C@H]2C[C@@](C)(OC)[C@@H](O)[C@H](C)O2)[C@H](C)[C@@H](O[C@@H]2O[C@H](C)C[C@H](N(C)C)[C@H]2O)[C@](C)(O)C[C@@H](C)C(=O)[C@H](C)[C@@H](O)[C@]1(C)O
CCC(C)(C)C(=O)O[C@H]1C[C@@H](C)C=C2C=C[C@H](C)[C@H](CC[C@@H]3C[C@@H](O)CC(=O)O3)[C@H]21
O=C(O)CCN(C1(C(=O)NO)CCCC1)S(=O)(=O)c1ccc(Oc2ccc(F)cc2)cc1
O=C(O)c1cc(N=Nc2ccc(S(=O)(=O)Nc3ccccn3)cc2)ccc1O
CCCN(C1CCN(C(=O)C2CCNCC2)CC1)[C@@H]1CCc2ccc(OC)cc2C1
CCCCCCCCCCCCc1ccccc1
COc1ccc2sc(C(=O)Nc3nnn[nH]3)c(OC(C)C)c2c1
O=P(OC(CCl)CCl)(OC(CCl)CCl)OC(CCl)CCl
CC(C)=CCCC(C)=CC=O
CCCCC(CC)COC(=O)CCCCCCCCC(=O)OCC(CC)CCCC (stereo not drawn)
On1ccccc1=S
CCCCCCc1ccc(O)cc1O
CC[C@H]1CC[C@H](NCc2cc3c(cc2OC)[C@H]2C[C@H]2C(=O)N3C)[C@H](c2ccccc2)N1
Cc1[nH]cnc1C[C@H]1CCc2c(C)c3ccccc3n2C1=O
Cn1c(=O)c2c(ncn2C)n(C)c1=O
Cn1cnc([N+](=O)[O-])c1Sc1ncnc2nc[nH]c12
CCOC(=O)c1ccc(C2CCC(NC[C@H](O)COc3ccc(O)c(NS(C)(=O)=O)c3)CC2)cc1 (stereo partly drawn)

AC50, active:
COc1cccc(-c2ccc(/C=C\CN3CCCCCC3)cc2Cl)c1 3.7 µM
